{"source": "PubChem BioAssay (Tox21)", "note": "Records with an inconclusive call do not appear. Activity calls are given as the source filed them. The call rests on the fitted dose curve; in most records, active means well fitted cell-killing curve with a large enough effect in the repeat runs; inconclusive means weak or mixed curves, or effect the other way; inactive means no such curve, though single readings can be large or run the other way. On the % scale 0 is the no-effect control and ±100 the full control effect.", "data": [{"assay": "qHTS assay to identify small molecule antagonists of the glucocorticoid receptor (GR) signaling pathway - cell viability counter screen (AID 720693); further: nearly all actives have a fitted effect of over 55% in size", "conditions": "GR-bla HeLa viability, CellTiter-Glo luminescence, 18 h, with 5 nM dexamethasone present; series mostly up to 58.5 µM; viability change, negative = cytotoxic: at the top concentration", "description": "National Center for Advancing Translational Sciences [NCATS]\nNIH Chemical Genomics Center [NCGC]\nU.S. Environmental Protection Agency [EPA]\nNational Institutes of Environmental Health Sciences [NIEHS]\nNational Toxicology Program [NTP]\nU.S. Food and Drug Administration [FDA]\nThe Glucocorticoid receptor (GR) is one of the members of the nuclear receptor family of ligand-dependent transcription factors. GR plays a critical role in carbohydrate, protein and lipid metabolisms and programmed cell death. CellSensor GR-bla HeLa cell line (Invitrogen) contains a beta-lactamase reporter gene under the control of the glucocorticoid response element stably integrated into HeLa cells, a cervical cancer cell line that expresses glucocorticoid receptor. The activation of the reporter gene under culture conditions can be detected by fluorescence intensity. This cell line has been used to screen the Tox21 10K compound library and to identify the compounds that inhibit the GR signaling. The cytotoxicity of the Tox21 compound library against the GR-bla HeLa cell line was tested in parallel by measuring the cell viability using CellTiter-Glo assay in the same wells.\nTox21 Assay Protocol Summary:\nThe GR-bla HeLa cells were dispensed at 1500 cells/5 ul/well in 1536-well black wall/clear bottom plates using a Multidrop Combi (ThermoFisher Scientific, Waltham, MA) dispenser. After the assay plates were incubated at a 37 C/5% CO2 incubator for 4 hours, 23 nL of compounds dissolved in DMSO, positive controls or DMSO only was transferred to the assay plate by a pintool station (Kalypsys, San Diego, CA), followed by addition of 1 uL of dexamethasone (5 nM, final concentration in the well). The plates were incubated at 37 C for 18 hours. After 1 uL of LiveBLAzerTM B/G FRET substrate was added using a Flying Reagent Dispenser (Aurora Discovery, San Diego, CA), the plates were incubated at room temperature (RT) for 2 hours, and fluorescence intensity was measured by an Envision plate reader (PerkinElmer, Shelton, CT). After measurement of bla assay, 3 ul CellTiter-Glo (Promega, Madison, WI) was added to measure the cytotoxicity and the plates were then incubated at RT for 30 min. The luminescence was measured using a ViewLux (Perkin Elmer) plate reader.", "values": [{"smiles": "OCCN(CCO)c1cccc(Cl)c1", "viability change, negative = cytotoxic": "5.35% (inactive)"}, {"smiles": "O=S(=O)(O)CCN1CCN(CCO)CC1", "viability change, negative = cytotoxic": "-1.02% (inactive)"}, {"smiles": "C[C@H](CCC(=O)O)[C@H]1CC[C@H]2[C@@H]3C(=O)C[C@@H]4CC(=O)CC[C@]4(C)[C@H]3CC(=O)[C@]12C", "viability change, negative = cytotoxic": "27.2% (inactive)"}, {"smiles": "N#Cc1ccc(C(=O)O)cc1", "viability change, negative = cytotoxic": "-7.44% (inactive)"}, {"smiles": "CC(=O)Nc1ccc(S(=O)(=O)Cl)cc1", "viability change, negative = cytotoxic": "-11.5% (inactive)"}, {"smiles": "COc1nccnc1NS(=O)(=O)c1ccc(N)cc1", "viability change, negative = cytotoxic": "11.1% (inactive)"}, {"smiles": "CCOC(=O)c1ccc(OC(=O)CCCCCN=C(N)N)cc1", "viability change, negative = cytotoxic": "-6.55% [at 27 µM] (inactive)"}, {"smiles": "O=Cc1ccc(Cl)c(Cl)c1", "viability change, negative = cytotoxic": "0.253% [at 78.9 µM] (inactive)"}, {"smiles": "Cc1cccc(C)c1OCC(C)N", "note": "(stereo not given)", "viability change, negative = cytotoxic": "9.13% (inactive)"}, {"smiles": "O=C(O)C(=O)Cc1ccccc1", "viability change, negative = cytotoxic": "18.4% (inactive)"}, {"smiles": "CC[C@H](C)C(=O)O[C@H]1C[C@H](O)C=C2C=C[C@H](C)[C@H](CC[C@@H](O)C[C@@H](O)CC(=O)O)[C@H]21", "outcome": "inactive"}, {"smiles": "COC(=O)CCc1ccc(OCC(O)CNC(C)C)cc1", "note": "(stereo not given)", "viability change, negative = cytotoxic": "-0.269% (inactive)"}, {"smiles": "COC(=O)CCCCCCCC(=O)OC", "viability change, negative = cytotoxic": "-3.14% (inactive)"}, {"smiles": "CCC(C)(CCC(C)C)C(=O)O", "note": "(stereo not given)", "viability change, negative = cytotoxic": "-9.31% (inactive)"}, {"smiles": "CC1(C)S[C@@H]2[C@H](N=CN3CCCCCC3)C(=O)N2[C@H]1C(=O)O", "viability change, negative = cytotoxic": "-9.97% (inactive)"}, {"smiles": "Oc1cn2c(n1)Nc1ccc(Cl)c(Cl)c1C2", "outcome": "inactive"}, {"smiles": "OCCCCC(O)CO", "note": "(stereo not given)", "viability change, negative = cytotoxic": "16.2% (inactive)"}, {"smiles": "COC(=O)[C@@H]1[C@H]2C[C@H]3c4[nH]c5ccccc5c4CCN3C[C@@H]2CC[C@@H]1O", "viability change, negative = cytotoxic": "-7.28% (inactive)"}, {"smiles": "C=COCCOCCOCCOC=C", "viability change, negative = cytotoxic": "19.7% (inactive)"}, {"smiles": "CCCN1C[C@H](CSC)C[C@@H]2c3cccc4[nH]cc(c34)C[C@H]21", "viability change, negative = cytotoxic": "24% (inactive)"}, {"smiles": "CCCC/C=C/C=C\\C=O", "viability change, negative = cytotoxic": "-2.07% (inactive)"}, {"smiles": "O=C(NCCc1c[nH]c2ccccc12)c1cccnc1", "viability change, negative = cytotoxic": "1.13% (inactive)"}, {"smiles": "COC(=O)c1ccccc1C(=O)c1ccc(OCCN2CCCCC2)cc1", "viability change, negative = cytotoxic": "3.39% (inactive)"}, {"smiles": "O=C(O)Cc1ccc(Cl)cc1Cl", "viability change, negative = cytotoxic": "-7.59% (inactive)"}, {"smiles": "COc1ccc2c(c1)C(=O)N(CCc1ccc(S(=O)(=O)NC(=O)NC3CCCCC3)cc1)C(=O)C2(C)C", "viability change, negative = cytotoxic": "0.485% [at 27 µM] (inactive)"}, {"smiles": "CN(C)CCOCCO", "viability change, negative = cytotoxic": "-2.33% (inactive)"}, {"smiles": "CC/C=C\\CC1=C(C)CCC1=O", "viability change, negative = cytotoxic": "7.02% (inactive)"}, {"smiles": "NCCS", "outcome": "inactive"}, {"smiles": "CC(=O)Nc1ccc(S(=O)(=O)Nc2ccc([N+](=O)[O-])cc2)cc1", "viability change, negative = cytotoxic": "-1.88% (inactive)"}, {"smiles": "COc1cc(C(=S)N2CCOCC2)cc(OC)c1OC", "viability change, negative = cytotoxic": "11.7% (inactive)"}, {"smiles": "O=C(CCNNC(=O)c1ccncc1)NCc1ccccc1", "viability change, negative = cytotoxic": "5.07% (inactive)"}, {"smiles": "OC[C@H](Cc1cccc(O)c1)[C@H](CO)Cc1cccc(O)c1", "viability change, negative = cytotoxic": "-5.66% [at 78.9 µM] (inactive)"}, {"smiles": "C=Cc1ccccn1", "viability change, negative = cytotoxic": "0.988% [at 78.9 µM] (inactive)"}, {"smiles": "O=C(O)c1ccc(Cl)cc1Cl", "viability change, negative = cytotoxic": "1.5% [at 78.9 µM] (inactive)"}, {"smiles": "O=C(NCC(O)CO)c1c(I)c(C(=O)NCC(O)CO)c(I)c(N(CCO)C(=O)CO)c1I", "note": "(stereo not given)", "viability change, negative = cytotoxic": "1.73% [at 27 µM] (inactive)"}, {"smiles": "O=C(NCCN1CCOCC1)c1ccc(Cl)cc1", "outcome": "inactive"}, {"smiles": "O=S(=O)(O)c1cc(O)c2ccc(Nc3ccccc3)cc2c1", "viability change, negative = cytotoxic": "18.9% (inactive)"}, {"smiles": "CCCCOC(=O)c1ccccc1", "viability change, negative = cytotoxic": "1.15% (inactive)"}, {"smiles": "O=C1c2ccccc2C(=O)c2cc(S(=O)(=O)O)ccc21", "viability change, negative = cytotoxic": "-4.34% [at 78.9 µM] (inactive)"}, {"smiles": "CCCCCCCCCC(C)=O", "viability change, negative = cytotoxic": "-2.38% [at 78.9 µM] (inactive)"}]}]}
